According to PubChem BioAssay (NCATS):
“And” between values parts separate entries of the source, which are not always exact repeats. Equal values may be shown once. Results filed as inconclusive are left out. The source holds several records for some structures; these can differ, active in one and inactive in another. The source made the active and inactive calls. The call rests on the fitted dose curve; in most records, active means well fitted curve in the direction sought with a large enough effect; inconclusive means small, poorly fitted or top-dose-only effect, or another doubt; inactive means no such curve, though single readings can be large; an effect the other way counts as inactive or inconclusive.

Experiments:
[1] = tested on: HEK293; experiment: Cytotoxic Profiling of Annotated Libraries Using Quantitative High-Throughput Screening (AID 1296008); details: Five cell lines viability, CellTiter-Glo ATP luminescence, 48-72 h; max response: stronger effect = lower value; further: nearly all actives have a fitted effect of over 60% in size
Method in brief: (§1)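 Cells exposed to compounds for 48 or 72 hr at 37 degrees Celsius. Viability read as ATP-coupled luminescence with CellTiter-Glo after 10 min at room temperature.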

[2] = tested on: NIH3T3; experiment: as above; details: Five cell lines viability, CellTiter-Glo ATP luminescence, 48-72 h; max response: stronger effect = lower value
Method in brief: as §1

[3] = tested on: MCC-26; experiment: qHTS assay to identify novel small-molecules to repurpose for Merkel cell carcinoma treatment (AID 1296009); details: MCC and control cell lines, CellTiter-Glo viability, 72 h; series mostly up to 46 µM; further: nearly all actives have a fitted effect of over 60% in size; on activity change, negative = cytotoxicity: on the % scale 0 is the no-effect control and ±100 the full control effect
Method in brief: (§2)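 Dose-response viability screen; 72 hr exposure at 37 degree celsius; CellTiter-Glo added, 10 min room temperature, luminescence read; RLUs scaled between no-cell and DMSO wells.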

[4] = tested on: UISO; experiment: as above; details: MCC and control cell lines, CellTiter-Glo viability, 72 h; series mostly up to 46 µM
Method in brief: as §2

[5] = tested on: WaGa; experiment: as above; details: MCC and control cell lines, CellTiter-Glo viability, 72 h; series mostly up to 46 µM
Method in brief: as §2

[6] = tested on: CASKI; experiment: Primary qHTS to identify gynecologic anti-cancer compounds using libraries of approved drugs and bioactive compounds (AID 1345084); details: Gynecologic cancer cell panel viability, ATPlite luminescence, 48 h; series mostly up to 57.5 µM; further: nearly all actives have a fitted effect of over 55% in size; on activity change, negative = cytotoxicity: on the % scale 0 is the no-effect control and ±100 the full control effect
Method in brief: (§3)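 ATP-based viability (ATPlite), 1,000 cells/well, 16 h pre-incubation, 48 h compound at 37 C, 5% CO2, 15 min RT before read.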

[7] = tested on: HaCat; experiment: Cytotoxic Profiling of Annotated Libraries Using Quantitative High-Throughput Screening (AID 1296008); details: Five cell lines viability, CellTiter-Glo ATP luminescence, 48-72 h; max response: stronger effect = lower value; further: nearly all actives have a fitted effect of over 60% in size
Method in brief: as §1

[8] = tested on: KB-3-1; experiment: as above; details: Five cell lines viability, CellTiter-Glo ATP luminescence, 48-72 h; max response: stronger effect = lower value
Method in brief: as §1

[9] = tested on: HACAT; experiment: qHTS assay to identify novel small-molecules to repurpose for Merkel cell carcinoma treatment (AID 1296009); details: MCC and control cell lines, CellTiter-Glo viability, 72 h; at 44.8 µM (top of the series) unless noted; further: nearly all actives have a fitted effect of over 60% in size; on activity change, negative = cytotoxicity: on the % scale 0 is the no-effect control and ±100 the full control effect
Method in brief: as §2

[10] = tested on: MCC-13; experiment: as above; details: MCC and control cell lines, CellTiter-Glo viability, 72 h; series mostly up to 46 µM
Method in brief: as §2

[11] = tested on: MKL-1; experiment: as above; details: MCC and control cell lines, CellTiter-Glo viability, 72 h; series mostly up to 46 µM
Method in brief: as §2

[12] = tested on: C33A; experiment: Primary qHTS to identify gynecologic anti-cancer compounds using libraries of approved drugs and bioactive compounds (AID 1345084); details: Gynecologic cancer cell panel viability, ATPlite luminescence, 48 h; series mostly up to 57.5 µM; further: nearly all actives have a fitted effect of over 55% in size
Method in brief: as §3

[13] = tested on: CAOV3; experiment: as above; details: Gynecologic cancer cell panel viability, ATPlite luminescence, 48 h; series mostly up to 57.5 µM
Method in brief: as §3

[14] = tested on: Es-2; experiment: as above; details: Gynecologic cancer cell panel viability, ATPlite luminescence, 48 h; series mostly up to 57.5 µM
Method in brief: as §3

[15] = tested on: HeLa; experiment: as above; details: Gynecologic cancer cell panel viability, ATPlite luminescence, 48 h; series mostly up to 57.5 µM
Method in brief: as §3

[16] = tested on: CRL-7250; experiment: Cytotoxic Profiling of Annotated Libraries Using Quantitative High-Throughput Screening (AID 1296008); details: Five cell lines viability, CellTiter-Glo ATP luminescence, 48-72 h; max response: stronger effect = lower value; further: nearly all actives have a fitted effect of over 60% in size
Method in brief: as §1

[17] = tested on: W2; experiment: qHTS profiling for inhibitors of Plasmodium falciparum proliferation (AID 504749); further: nearly all actives have a fitted effect of over 60% in size; details: P. falciparum in erythrocytes, SYBR Green DNA, 72 h; series mostly up to 28.7 µM
Method in brief: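 Each compound contacts P. falciparum-infected red blood cells for 72 h at 37 C; lysis buffer (Tris, EDTA, saponin, Triton X, SYBR Green I) is added and fluorescence measured next morning; values normalized to controls.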

[18] = tested on: MKL-2; experiment: qHTS assay to identify novel small-molecules to repurpose for Merkel cell carcinoma treatment (AID 1296009); details: MCC and control cell lines, CellTiter-Glo viability, 72 h; series mostly up to 46 µM; further: nearly all actives have a fitted effect of over 60% in size; on activity change, negative = cytotoxicity: on the % scale 0 is the no-effect control and ±100 the full control effect
Method in brief: as §2

[19] = tested on: NIH3T3; experiment: as above; details: MCC and control cell lines, CellTiter-Glo viability, 72 h; at 44.8 µM (top of the series) unless noted
Method in brief: as §2

[20] = tested on: HEK293T; experiment: as above; details: MCC and control cell lines, CellTiter-Glo viability, 72 h; at 44.8 µM (top of the series) unless noted
Method in brief: as §2
Potency means the concentration at half of the fitted maximal effect.

NC1[C@H]2CN(c3nc4c(cc3F)c(=O)c(C(=O)O)cn4-c3ccc(F)cc3F)C[C@@H]12 (stereo partly specified)
inactive: Potency [3] | Potency [6]
active: Potency [1] 15 µM | Potency [2] 16.8 µM | Potency [4] 26.6 µM | Potency [5] 21.1 µM

CN(C)CCC=C1c2ccccc2CCc2ccccc21
inactive: outcome [7] | max response [8] -15.7% | max response [2] -1.26% | outcome [9] | Potency [10] | Potency [11] | Potency [4] | Potency [12] | Potency [13] | Potency [6] | Potency [14] | Potency [15]

CC(CN(C)C)CN1c2ccccc2CCc2ccccc21 (stereo unspecified)
inactive: outcome [16] | max response [7] 2.23% | max response [8] 4.48% | max response [2] 4.54% | Potency [10] | Potency [3] | Potency [11] | Potency [4] | Potency [5] | Potency [12] | Potency [13] | Potency [14] | Potency [15]

CC[C@H]1CN2CCc3cc(OC)c(OC)cc3[C@@H]2C[C@@H]1C[C@H]1NCCc2cc(OC)c(OC)cc21
active: Potency [6] 0.355 µM | Potency [14] 447 nM | Potency [15] 0.398 µM

CC(=O)c1ccc2c(c1)N(CCCN(C)C)c1ccccc1S2
inactive: max response [8] -1.52% | max response [2] 1.48% | Potency [10] | Potency [11] | Potency [4] | Potency [12] | Potency [13] | Potency [6] | Potency [14]
active: Potency [17] 1.02 µM | Potency [5] 26.6 µM

CN1CCCCC1CCN1c2ccccc2Sc2ccc(S(C)=O)cc21 (stereo unspecified)
active: Potency [17] 1.9 µM
inactive: outcome [16] | outcome [7] | max response [8] -15.2% and 0.424% | max response [2] -18.7% | outcome [9] | Potency [10] | Potency [3] | Potency [11] | Potency [18] | Potency [4] | Potency [12] | Potency [13] | Potency [6] | Potency [14] | Potency [15]

NC(=O)N/N=C/c1ccc([N+](=O)[O-])o1
active: Potency [17] 9.53 µM | Potency [11] 24.3 µM | Potency [18] 15.4 µM | Potency [5] 38.6 µM | Potency [15] 31.6 µM
inactive: max response [16] -6.15% | max response [7] -0.194% | outcome [7] | max response [8] -7.34% and -25.8% | max response [2] 3.44% | outcome [9] | Potency [10] | Potency [3] | Potency [4] | Potency [12] | Potency [6]
31.6 µM (active) and inactive: Potency [14]

C[C@](N)(Cc1ccc(O)cc1)C(=O)O
inactive: Potency [17] | activity change, negative = cytotoxicity [10] 6.34% [at 4.84 µM] | activity change, negative = cytotoxicity [3] 5.04% [at 4.84 µM] | activity change, negative = cytotoxicity [11] -2.87% [at 4.84 µM] | activity change, negative = cytotoxicity [18] 7.48% [at 4.84 µM] | outcome [19] inactive [at 4.96 µM] | activity change, negative = cytotoxicity [4] 17.6% [at 4.84 µM] | activity change, negative = cytotoxicity [5] -0.23% [at 4.84 µM] | activity change, negative = cytotoxicity [12] 11.8% [at 6.55 µM] | activity change, negative = cytotoxicity [6] 2.23% [at 6.55 µM] | activity change, negative = cytotoxicity [14] -8.81% [at 6.55 µM] | activity change, negative = cytotoxicity [15] 0.756% [at 6.55 µM]

CCN(CC)C(C)CN1c2ccccc2Sc2ccccc21 (stereo unspecified)
inactive: outcome [20] | Potency [10] | Potency [3] | Potency [11] | Potency [18] | outcome [19] | Potency [4] | Potency [5] | Potency [12] | Potency [6] | Potency [14] | Potency [15]

CCN(CC)CCCC(C)Nc1c2ccc(Cl)cc2nc2ccc(OC)cc12 (stereo unspecified)
inactive: max response [8] -7.27% | Potency [14] | Potency [15]
active: Potency [16] 16.8 µM | Potency [1] 7.5 µM and 3.17 µM | Potency [10] 23.7 µM | Potency [11] 15 µM | Potency [18] 3.35 µM | Potency [5] 26.6 µM | Potency [13] 3.98 µM
12.6 µM (active) and inactive: Potency [12]

CCCCN(CCCC)CC(O)c1cc(Cl)cc2c1-c1ccc(Cl)cc1/C2=C/c1ccc(Cl)cc1 (stereo unspecified)
inactive: max response [7] -7.84% | max response [8] -7.25% | Potency [10] | Potency [5] | Potency [12] | Potency [13] | Potency [6] | Potency [14] | Potency [15]

CNCC(O)c1ccc(O)c(O)c1 (stereo unspecified)
active: Potency [11] 16.8 µM | Potency [18] 13.3 µM | Potency [4] 16.8 µM
inactive: max response [7] -0.0091% | max response [2] -1.98% | Potency [15]

COc1ccc2cc1Oc1ccc(cc1)C[C@H]1c3c(cc4c(c3Oc3cc5c(cc3OC)CCN(C)[C@@H]5C2)OCO4)CCN1C
active: Potency [1] 10.6 µM and 7.31 µM | Potency [11] 23.7 µM | Potency [18] 3.35 µM | Potency [5] 18.8 µM
inactive: outcome [7] | max response [8] 0.814% | outcome [9] | Potency [10] | Potency [3] | Potency [12] | Potency [6] | Potency [14] | Potency [15]

CC(=O)Oc1c(C)c(C)c2c(c1C)CC[C@@](C)(CCC[C@H](C)CCC[C@H](C)CCCC(C)C)O2
inactive: Potency [12] | Potency [13] | Potency [6] | Potency [14] | Potency [15]
